Measured values published in the supplement of paper PMC11001985.

These targets were tested with C#CCNC(=O)CCSSCCC(=O)NCCc1ccc(C=O)c(C=O)c1 (assay: lysine labeling ratio R10:1 (500 µM / 50 µM probe), SILAC-ABPP in living cells; higher = lower intrinsic lysine reactivity toward the probe, active = 2 or less). Conditions: HeLa; probe concentrations 500 vs 50 µM.
Experimental: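 Living HeLa cells (SILAC light/heavy) in PBS at room temperature were labeled with 50 µM versus 500 µM of the lysine-reactive, reductant-cleavable probe OPA-S-S-alkyne (SILAC labeling time not stated). Probe-modified peptides were CuAAC-biotinylated, captured on neutravidin and eluted with DTT/IAA, then quantified by LC-MS/MS. R = median peptide ratio per lysine (500/50 µM), combined over 3 forward and 3 reverse SILAC replicates. Ratios are capped at 20; R < 2 = hyper-reactive.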

Sequence of UniProt P05787 (P05787 whole entry): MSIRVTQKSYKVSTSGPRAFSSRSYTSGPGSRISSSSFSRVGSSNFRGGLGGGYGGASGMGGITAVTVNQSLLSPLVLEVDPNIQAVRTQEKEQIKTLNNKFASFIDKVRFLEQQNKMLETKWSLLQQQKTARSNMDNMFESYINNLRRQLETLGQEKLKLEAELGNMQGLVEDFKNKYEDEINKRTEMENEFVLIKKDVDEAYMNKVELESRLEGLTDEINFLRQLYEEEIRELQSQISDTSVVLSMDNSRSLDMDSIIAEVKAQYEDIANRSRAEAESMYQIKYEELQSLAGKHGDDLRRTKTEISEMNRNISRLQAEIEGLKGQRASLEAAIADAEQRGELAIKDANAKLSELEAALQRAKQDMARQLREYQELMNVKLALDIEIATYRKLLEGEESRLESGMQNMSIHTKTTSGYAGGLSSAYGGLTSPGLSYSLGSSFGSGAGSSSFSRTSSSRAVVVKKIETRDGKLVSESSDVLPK
Sequence of UniProt Q13813 (Q13813 whole entry): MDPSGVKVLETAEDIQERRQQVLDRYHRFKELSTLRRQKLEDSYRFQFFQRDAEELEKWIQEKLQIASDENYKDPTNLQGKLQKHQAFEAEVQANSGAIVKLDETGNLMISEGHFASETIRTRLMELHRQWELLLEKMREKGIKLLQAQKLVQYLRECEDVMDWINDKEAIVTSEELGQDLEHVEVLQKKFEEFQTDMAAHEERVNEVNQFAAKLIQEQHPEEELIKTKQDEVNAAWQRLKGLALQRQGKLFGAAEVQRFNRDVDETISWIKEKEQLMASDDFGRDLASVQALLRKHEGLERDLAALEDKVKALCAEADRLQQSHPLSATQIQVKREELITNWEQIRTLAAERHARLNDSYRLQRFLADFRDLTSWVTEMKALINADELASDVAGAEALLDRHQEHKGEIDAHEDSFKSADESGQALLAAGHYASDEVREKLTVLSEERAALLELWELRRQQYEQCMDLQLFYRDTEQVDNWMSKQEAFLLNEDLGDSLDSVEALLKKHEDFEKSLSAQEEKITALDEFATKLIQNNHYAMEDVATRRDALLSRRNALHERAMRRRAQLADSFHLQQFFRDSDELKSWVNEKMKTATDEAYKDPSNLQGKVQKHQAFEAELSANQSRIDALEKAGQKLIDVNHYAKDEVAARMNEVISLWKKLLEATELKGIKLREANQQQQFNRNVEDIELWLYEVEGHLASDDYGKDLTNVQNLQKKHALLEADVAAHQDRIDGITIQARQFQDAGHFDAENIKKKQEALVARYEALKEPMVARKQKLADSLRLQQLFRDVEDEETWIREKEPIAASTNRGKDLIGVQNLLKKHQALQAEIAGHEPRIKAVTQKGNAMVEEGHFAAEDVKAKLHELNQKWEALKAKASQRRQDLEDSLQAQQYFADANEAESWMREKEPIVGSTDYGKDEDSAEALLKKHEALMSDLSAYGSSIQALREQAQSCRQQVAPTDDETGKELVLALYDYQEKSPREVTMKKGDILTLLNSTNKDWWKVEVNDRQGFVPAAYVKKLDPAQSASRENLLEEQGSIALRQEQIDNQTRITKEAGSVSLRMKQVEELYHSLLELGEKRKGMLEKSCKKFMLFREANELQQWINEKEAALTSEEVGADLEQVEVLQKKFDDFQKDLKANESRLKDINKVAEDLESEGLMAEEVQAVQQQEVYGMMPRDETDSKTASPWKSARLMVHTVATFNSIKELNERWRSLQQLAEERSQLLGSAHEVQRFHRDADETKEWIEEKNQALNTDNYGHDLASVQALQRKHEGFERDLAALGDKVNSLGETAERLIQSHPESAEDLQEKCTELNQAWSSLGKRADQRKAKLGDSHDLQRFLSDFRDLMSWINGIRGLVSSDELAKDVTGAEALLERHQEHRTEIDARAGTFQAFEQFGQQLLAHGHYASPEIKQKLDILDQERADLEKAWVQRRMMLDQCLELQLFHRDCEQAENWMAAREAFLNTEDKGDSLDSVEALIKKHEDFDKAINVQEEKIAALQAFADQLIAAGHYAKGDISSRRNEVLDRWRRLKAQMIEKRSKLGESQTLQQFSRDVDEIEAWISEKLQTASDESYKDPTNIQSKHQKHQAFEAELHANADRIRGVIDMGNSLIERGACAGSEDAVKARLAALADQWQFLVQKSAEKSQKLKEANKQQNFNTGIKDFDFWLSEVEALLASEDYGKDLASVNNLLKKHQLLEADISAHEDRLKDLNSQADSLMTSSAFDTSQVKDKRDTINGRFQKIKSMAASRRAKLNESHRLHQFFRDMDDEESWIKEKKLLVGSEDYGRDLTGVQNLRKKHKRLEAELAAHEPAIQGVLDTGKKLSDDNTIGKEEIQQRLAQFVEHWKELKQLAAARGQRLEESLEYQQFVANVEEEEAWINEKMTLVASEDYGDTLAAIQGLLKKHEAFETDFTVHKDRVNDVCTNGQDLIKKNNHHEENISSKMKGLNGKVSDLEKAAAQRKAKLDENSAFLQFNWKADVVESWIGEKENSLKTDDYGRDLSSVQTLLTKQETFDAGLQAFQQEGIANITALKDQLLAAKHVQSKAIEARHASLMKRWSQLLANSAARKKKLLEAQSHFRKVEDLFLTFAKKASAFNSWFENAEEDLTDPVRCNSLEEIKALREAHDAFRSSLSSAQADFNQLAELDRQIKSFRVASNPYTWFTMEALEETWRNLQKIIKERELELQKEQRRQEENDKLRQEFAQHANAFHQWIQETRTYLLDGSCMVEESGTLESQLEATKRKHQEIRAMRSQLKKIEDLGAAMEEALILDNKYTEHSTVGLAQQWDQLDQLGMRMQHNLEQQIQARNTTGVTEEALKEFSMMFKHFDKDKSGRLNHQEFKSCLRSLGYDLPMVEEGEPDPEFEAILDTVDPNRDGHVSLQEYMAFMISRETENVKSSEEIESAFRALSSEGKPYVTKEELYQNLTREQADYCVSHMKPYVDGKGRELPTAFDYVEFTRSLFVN
Sequence of UniProt O43854 (O43854 whole entry): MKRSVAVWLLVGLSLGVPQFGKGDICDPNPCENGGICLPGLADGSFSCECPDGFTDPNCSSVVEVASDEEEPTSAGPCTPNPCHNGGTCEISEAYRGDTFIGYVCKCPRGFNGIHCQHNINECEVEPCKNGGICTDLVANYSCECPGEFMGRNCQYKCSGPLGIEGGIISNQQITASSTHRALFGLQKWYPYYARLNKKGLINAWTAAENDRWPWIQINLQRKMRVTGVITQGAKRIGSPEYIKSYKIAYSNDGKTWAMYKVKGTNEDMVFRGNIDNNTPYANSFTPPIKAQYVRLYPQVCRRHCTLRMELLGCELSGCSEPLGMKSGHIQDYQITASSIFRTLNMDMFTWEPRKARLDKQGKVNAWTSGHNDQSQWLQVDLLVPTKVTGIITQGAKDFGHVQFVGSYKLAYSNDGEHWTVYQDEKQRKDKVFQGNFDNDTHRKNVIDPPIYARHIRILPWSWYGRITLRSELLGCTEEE
Sequence of UniProt Q9Y3C8 (Q9Y3C8 whole entry): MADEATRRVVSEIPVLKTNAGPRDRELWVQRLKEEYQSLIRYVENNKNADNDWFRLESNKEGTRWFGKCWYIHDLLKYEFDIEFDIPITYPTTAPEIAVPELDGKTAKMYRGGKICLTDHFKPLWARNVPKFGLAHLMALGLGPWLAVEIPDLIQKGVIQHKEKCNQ
Sequence of UniProt P11021 (P11021 whole entry): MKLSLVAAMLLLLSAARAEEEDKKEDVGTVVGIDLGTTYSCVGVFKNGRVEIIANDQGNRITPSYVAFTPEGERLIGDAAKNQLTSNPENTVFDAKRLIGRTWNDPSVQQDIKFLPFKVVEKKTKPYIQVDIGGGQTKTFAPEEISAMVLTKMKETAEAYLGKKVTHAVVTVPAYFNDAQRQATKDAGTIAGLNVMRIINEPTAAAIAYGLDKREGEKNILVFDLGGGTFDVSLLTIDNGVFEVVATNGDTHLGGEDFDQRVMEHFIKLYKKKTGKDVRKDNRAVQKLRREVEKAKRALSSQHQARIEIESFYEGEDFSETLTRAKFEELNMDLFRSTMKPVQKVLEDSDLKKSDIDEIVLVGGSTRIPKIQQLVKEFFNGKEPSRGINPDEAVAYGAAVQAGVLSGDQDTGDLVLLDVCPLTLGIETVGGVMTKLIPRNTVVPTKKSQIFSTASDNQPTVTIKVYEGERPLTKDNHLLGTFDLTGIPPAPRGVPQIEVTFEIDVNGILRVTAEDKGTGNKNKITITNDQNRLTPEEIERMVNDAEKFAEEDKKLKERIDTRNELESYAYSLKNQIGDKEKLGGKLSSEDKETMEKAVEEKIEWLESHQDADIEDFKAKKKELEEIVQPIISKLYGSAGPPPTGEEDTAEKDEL
Sequence of UniProt P49368 (P49368 whole entry): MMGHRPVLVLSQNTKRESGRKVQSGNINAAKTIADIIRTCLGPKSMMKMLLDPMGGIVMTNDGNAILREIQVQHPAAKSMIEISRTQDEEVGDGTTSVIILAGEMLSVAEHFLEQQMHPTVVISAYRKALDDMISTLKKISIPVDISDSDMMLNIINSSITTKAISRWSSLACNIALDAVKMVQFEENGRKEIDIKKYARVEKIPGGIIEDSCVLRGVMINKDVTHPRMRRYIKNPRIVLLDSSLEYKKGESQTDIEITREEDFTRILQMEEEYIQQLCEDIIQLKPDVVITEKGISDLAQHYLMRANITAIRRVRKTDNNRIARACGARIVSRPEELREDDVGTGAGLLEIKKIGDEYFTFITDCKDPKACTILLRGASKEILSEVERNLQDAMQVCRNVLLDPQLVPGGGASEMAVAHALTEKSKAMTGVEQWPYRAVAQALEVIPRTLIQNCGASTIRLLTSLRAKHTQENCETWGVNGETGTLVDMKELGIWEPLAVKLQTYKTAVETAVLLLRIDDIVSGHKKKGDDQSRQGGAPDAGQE
Sequence of UniProt P48509 (P48509 whole entry): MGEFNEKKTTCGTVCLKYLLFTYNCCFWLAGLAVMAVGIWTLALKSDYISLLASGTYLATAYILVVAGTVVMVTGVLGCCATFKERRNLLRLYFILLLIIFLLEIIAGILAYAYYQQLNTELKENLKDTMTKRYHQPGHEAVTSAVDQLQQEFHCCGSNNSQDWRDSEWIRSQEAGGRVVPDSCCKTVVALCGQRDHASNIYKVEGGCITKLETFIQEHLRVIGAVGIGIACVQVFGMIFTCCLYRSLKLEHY

Row | Target | lysine labeling ratio R10:1
1 | NUMA1 (lysine site: K645) (UniProt Q14980) | 1.09 (active)
2 | SLC9A6 (lysine site: K61) (UniProt Q92581) | 4.56 (inactive)
3 | CCT8 (lysine site: K326) (UniProt P50990) | 3.67 (inactive)
4 | HSPA5 (lysine site: K185) (UniProt P11021) | 3.68 (inactive)
5 | ANTXR1 (lysine site: K94) (UniProt Q9H6X2) | 2.11 (inactive)
6 | PLS3 (lysine site: K315) (UniProt P13797) | 1.71 (active)
7 | PDIA4 (lysine site: K582) (UniProt P13667) | 2.17 (inactive)
8 | DDR1 (lysine site: K30) (UniProt Q08345) | 1.33 (active)
9 | COL5A1 (lysine site: K164) (UniProt P20908) | 3.25 (inactive)
10 | TKT (lysine site: K16) (UniProt P29401) | 2.68 (inactive)
11 | EDIL3 (lysine site: K431) (UniProt O43854) | 1.29 (active)
12 | C1QBP (lysine site: K91) (UniProt Q07021) | 0.97 (active)
13 | UniProt P62913 (lysine site: K154) | 2.92 (inactive)
14 | THBS1 (lysine site: K1103) (UniProt P07996) | 0.85 (active)
15 | EIF2S1 (lysine site: K190) (UniProt P05198) | 2.9 (inactive)
16 | IGF2R (lysine site: K1104) (UniProt P11717) | 3.26 (inactive)
17 | CCT3 (lysine site: K222) (UniProt P49368) | 2.19 (inactive)
18 | GPC1 (lysine site: K236) (UniProt P35052) | 3.17 (inactive)
19 | SPTAN1 (lysine site: K30) (UniProt Q13813) | 5.74 (inactive)
20 | PCMT1 (lysine site: K125) (UniProt P22061) | 1.38 (active)

Row | Target | lysine labeling ratio R10:1
21 | UniProt Q68BL7 (lysine site: K168) | 1.12 (active)
22 | PICALM (lysine site: K324) (UniProt Q13492) | 1.36 (active)
23 | ITGB1 (lysine site: K238) (UniProt P05556) | 1.34 (active)
24 | ACOT7 (lysine site: K198) (UniProt O00154) | 2.95 (inactive)
25 | UniProt P83731 (lysine site: K93) | 6.58 (inactive)
26 | UFC1 (lysine site: K33) (UniProt Q9Y3C8) | 3.81 (inactive)
27 | UniProt P05787 (lysine site: K207) | 3.47 (inactive)
28 | SPTAN1 (lysine site: K1759) (UniProt Q13813) | 4.65 (inactive)
29 | PPP2CA (lysine site: K41) (UniProt P67775) | 1.68 (active)
30 | ITGA6 (lysine site: K310) (UniProt P23229) | 1.72 (active)
31 | UniProt P05787 (lysine site: K130) | 9.55 (inactive)
32 | UniProt Q9H336 (lysine site: K304) | 2.33 (inactive)
33 | UniProt Q00341 (lysine site: K1066) | 6.11 (inactive)
34 | FRAS1 (lysine site: K211) (UniProt Q86XX4) | 1.36 (active)
35 | FRAS1 (lysine site: K3278) (UniProt Q86XX4) | 2.1 (inactive)
36 | ICAM1 (lysine site: K67) (UniProt P05362) | 1.69 (active)
37 | CD151 (lysine site: K127) (UniProt P48509) | 2.31 (inactive)
38 | CD58 (lysine site: K60) (UniProt P19256) | 6.36 (inactive)
39 | LGALS1 (lysine site: K108) (UniProt P09382) | 1.62 (active)
40 | RPL4 (lysine site: K120) (UniProt P36578) | 3.18 (inactive)
